Compound activity: PubChem, Columbia University Molecular Screening Center
In the library only some 1.6% were active in any assay of this set; here they are far more common.
NFkB transloc inh = inhibitors of IL-1B driven NFkB p65 nuclear import, primary screen, imaging, HUVEC, IL-1B stimulus, high-content imaging | HUVEC IL-1B NFkB p65 nuclear translocation imaging | inhibition, % at 2 µM | hit rate 0.43% among 94,000;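 active = inhibition above about 30% together with a positive call from visual inspection of the well image, limit read from the data; inconclusive = inhibition above a set limit but visual check negative; inactive = inhibition not above a set limit, visual check negative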;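 note: nuclear over cytoplasmic p65 intensity ratio measured by imaging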
NFkB transloc pot = enhancers of NFkB p65 translocation in HUVEC – imaging, IL-1B stimulus, high-content imaging, primary screen | HUVEC IL-1B NFkB p65 nuclear translocation imaging | activation, % at 2 µM | hit rate 0.3% among 94,000;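 active = activation above 40%, about the mean plus 3 SD, also judged a hit on visual image review; inconclusive = activation above 40% but not a hit on visual review; inactive = activation not above 40% and no visual hit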;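 note: percent activation is computed from the nuclear over cytoplasmic p65 intensity ratio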
VCAM1 TNFa inh = inhibitors of TNFa-induced VCAM1 expression, primary screen, imaging, HUVEC, TNFa stimulus, immunofluorescence; AID 802, 2007; HUVEC TNFa-induced VCAM-1 immunofluorescence, high-content imaging; hit rate 0.48% among 95,000; inhibition, % at 2 µM;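 active = inhibition above the batch mean plus 3 SD, with images confirmed as a hit by eye, cut at about 37% in these data; inconclusive = inhibition above that limit but hit not confirmed in images; inactive = inhibition not above that limit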
TNFa cytotox = cytotoxicity in TNFa-stimulated HUVEC, primary screen, cytotoxicity control for VCAM1 expression modulator project, imaging, Hoechst nuclei count; HUVEC TNFalpha-stimulated, Hoechst cell count; cell count reduction, % at 2 µM; hit rate 0.17% among 93,000;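 active = cell count reduction exceeding the screen mean by over 5 SD, scaled to untreated wells per plate, cut at about 78% in these data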;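 note: cells counted after 24 h of TNF alpha exposure following the 1 h pretreatment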
IL1B cytotox = cytotoxicity in IL-1B stimulated HUVEC, primary screen, cytotoxicity control for IL-1B NFkB translocation project, imaging, Hoechst nuclear count, IL-1B stimulus | HUVEC cell count loss | cell count reduction, % at 2 µM | hit rate 0.41% among 94,000;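 active = cell count reduction more than 3 SD above the screen-wide mean, cut at about 70% in these data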
F-actin modifier = modifiers of F-actin cytoskeleton organization, primary screen, imaging, HUVEC, phalloidin staining, high-content imaging; HUVEC TNFa F-actin phalloidin imaging; inhibition, % at 2 µM; hit rate 0.18% among 91,000; AID 836, 2007;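 active = inhibition above the batch mean plus 3 SD and confirmed as a hit by visual image inspection, cut at about 30% in these data, passing the limit was not always enough; inconclusive = above the inhibition threshold but rejected on visual inspection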
Of the large screens only hits and unclear results are named; the others gave an inactive call.

CCCCN(C(=O)CCC(=O)O)C1CC(=O)N(c2ccc(OCCC)cc2)C1=O (stereo not drawn)	none
CCOc1ccc2c(c1)-c1c(ssc1=S)C(C)(C)N2	none
COc1cc(/C=C(/C(=O)c2cccs2)c2nc3ccccc3[nH]2)ccc1O	none (no result: VCAM1 TNFa inh, TNFa cytotox, F-actin modifier)
COc1ccc(C2=Nn3c(nnc3-c3ccncc3)SC2)cc1OC	none
CCc1ccc(C2CC(c3ccccc3)n3ncnc3N2)cc1 (stereo not drawn)	NFkB transloc pot 42
COc1ccc(C2=NN(C)C(=NCc3ccccc3)SC2)cc1	NFkB transloc inh 36
COc1ccc(C2CC(=O)c3c(C)nc(N4CCN(c5ccccc5)CC4)nc3C2)cc1 (stereo not drawn)	none
Nc1nnnn1/N=C/c1ccco1	none
Cc1nc([N+](=O)[O-])c(Br)n1CC(=O)c1ccccc1	none (no result: F-actin modifier)
CC(C)n1c(SCC(=O)Nc2nc3c(s2)CCCC3)nc2c1c(=O)n(C)c(=O)n2C	none
COc1ccccc1-c1nnc2n1N=C(c1ccc(O)c(O)c1)CS2	VCAM1 TNFa inh 96
O=C(NCCO)C(c1ccccc1)c1ccccc1	VCAM1 TNFa inh 91, TNFa cytotox 90
O=C(CN1CCCC1)N/N=C/c1ccc(-c2cccc(Cl)c2)o1	none
COc1ccc(S(=O)(=O)N2c3cc(Cl)ccc3Oc3nc4ccccc4nc32)cc1	none
Cn1nc(-c2ccc(C(=O)N3CCN(c4ccccc4)CC3)cc2)c2ccccc2c1=O	NFkB transloc inh 99.4, IL1B cytotox 89.5
C=CCNC(=S)NNC(=O)c1cccn(Cc2ccc(Cl)cc2)c1=O	IL1B cytotox 84
Cc1cccc(/C(N)=N/OC(=O)CCc2ccccc2)c1	none
OC1C[N+]2(CCCCC2)C1	IL1B cytotox 92
O=C(CSc1nc(C2CC2)nc2ccccc12)NCc1ccc2c(c1)OCO2	none
N#CC1=C(N)OC2=C(C(=O)CCC2)C1Cc1ccccc1 (stereo not drawn)	none
Fc1ccc(C2CC(c3ccc(F)cc3)n3ncnc3N2)cc1 (stereo not drawn)	none
O=C(O)c1coc2ccccc12	NFkB transloc pot 57
CC1CN(c2ccc(S(=O)(=O)N3CCOCC3)cn2)CC(C)O1 (stereo not drawn)	NFkB transloc inh 40.3
CC(=O)NCCn1c(SCC(=O)NCCC(C)C)nc2ccccc2c1=O	NFkB transloc inh 99.3
COc1ccc(Cl)cc1NC(=O)CN1CCC(n2nnc3cc(F)ccc32)CC1	NFkB transloc inh 100, IL1B cytotox 92
Cc1ccn(CCSCC(=O)O)n1	IL1B cytotox 86
O=C(COc1ccc(/C=N/NS(=O)(=O)c2ccccc2)cc1)Nc1ccc(F)cc1	IL1B cytotox 84 (no result: TNFa cytotox)
O=C1[C@@H]2C(c3ccccc3Cl)=NO[C@@H]2C(=O)N1Cc1ccccc1	none (no result: TNFa cytotox)
COc1cccc(/C=N/NC(=O)CSc2nnc(C)n2-c2ccccc2)c1O	none
OCCSc1ncnc2c1oc1ccccc12	NFkB transloc inh 32.0
CN(CCC#N)S(=O)(=O)c1ccc2c(c1)c(=O)n(C)c(=O)n2C	none
Cc1cc(C)n(-c2nc(-c3cccc(Cl)c3)cs2)n1	VCAM1 TNFa inh 89.9, TNFa cytotox 85.9
COc1ccc2[nH]cc(C(=O)CN3CCN(C/C=C/c4ccccc4)CC3)c2c1	NFkB transloc inh 36
Cc1cccnc1NC(=O)COc1ccc2oc3c(c2c1)CCCC3	none (no result: VCAM1 TNFa inh, TNFa cytotox, F-actin modifier)
COc1cccc(NC(=O)CCc2nc(-c3ccccc3F)no2)c1	IL1B cytotox 82
CN(CC(=O)O/N=C(\N)c1ccc([N+](=O)[O-])cc1)S(=O)(=O)c1ccccc1	NFkB transloc pot 50.3 (no result: F-actin modifier)
S=C1COC(c2ccccc2)N1c1ccccc1 (stereo not drawn)	none
CCOCCCN1C(=O)C(O)=C(C(C)=O)C1c1cccs1 (stereo not drawn)	none
NC(=O)c1c(NC(=O)Cc2cccs2)sc2c1CCC2	VCAM1 TNFa inh 92
